Screening data (PubChem)
Shown are actives, neighbours in structure and some others; about 19% of the full set was active somewhere.
TDP1 cell noCPT – qHTS for Inhibitors of human tyrosyl-DNA phosphodiesterase 1 (TDP1): qHTS in cells in absence of CPT; DT40 Tdp1-/- hTDP1 cells, no CPT, ATP luminescence, 48 h; Potency, µM (series often up to 46.2 µM), without a hit: at the top dose activity change, negative = growth inhibition, hits mostly inhibitors; actives 15% (n = 420,000); AID 686978, 2013; further: nearly all actives have a fitted effect of over 55% in size
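Compound effects on proliferation are scored in DT40 Tdp1-/-;hTDP1 cells in the absence of CPT. ATP levels (CellTiter-Glo luminescence) are recorded after a ≥48 hr, 37 °C incubation.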
KB-V1 MDR tox – kills drug-selected multidrug resistant KB-V1 cells | KB-V1 MDR cells viability, CellTiter-Glo, 72 h | Potency, µM (titrated, usually from 46.1 µM), hits mostly cytotoxic | actives 3.4% (n = 400,000); further: nearly all actives have a fitted effect of over 60% in size
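KB-V1 MDR subline cells in DMEM (phenol-red free, 10% FBS) exposed to compounds in qHTS concentration series for 72 h at 37 degrees C. Viability read by CellTiter-Glo luminescence; concentration-effect curves fitted after normalization and correction.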
HT1080 IDH1KD tx – kills HT-1080 cells with IDH1 knockdown; Potency, µM (series often up to 46.1 µM), without a hit: at the top dose activity, negative = toxicity, most hits filed as cytotoxic; HT-1080 IDH1 knockdown viability, ATP luminescence, 48 h; actives 2% (n = 360,000); AID 686971;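 further: 0% = DMSO wells and -100% = cell-free medium wells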
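CellTiter-Glo luminescence after 48 h compound exposure at 37 degrees C of IDH1-knockdown HT-1080 cells in 5% FBS RPMI. %Activity scaled between DMSO wells and cell-free media wells, with curves fitted and assigned curve classes.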
HT1080NT lethal – kills 2HG-producing HT-1080-NT fibrosarcoma cells; AID 686970; Potency, µM (top dose mostly 46.1 µM), inactives show top-dose activity, negative = less viability, usual class: cytotoxic; actives 1.6% (n = 360,000); HT-1080-NT fibrosarcoma viability, CellTiter-Glo ATP luminescence, 48 h;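 further: NT is the 2HG producing partner of a matched IDH1 knockdown line; 0% = DMSO-treated cells and -100% = media-only wells without cells; nearly all actives have a fitted effect of over 55% in size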
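Luminescent CellTiter-Glo readout after 48 hours of compound exposure at 37 degrees C defined viability of HT-1080-NT cells. Activity was normalized to DMSO wells and cell-free media wells; concentration-response curves were fitted and assigned curve classes.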
KB-3-1 tox – kills parental KB-3-1 adenocarcinoma cells | KB-3-1 viability, CellTiter-Glo ATP luminescence, 72 h | Potency, µM (titrated, usually from 46.1 µM), usual class: cytotoxic | actives 1.4% (n = 400,000); further: nearly all actives have a fitted effect of over 60% in size
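KB-3-1 parental drug-naive adenocarcinoma cells in DMEM/10% FBS, incubated 72 h at 37 C with pin-transferred compounds across a concentration series. Viability by CellTiter-Glo luminescence; concentration-response curves fitted after normalization.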
TDP1 cell CPT – DT40-hTDP1 cell growth loss with CPT; AID 686979; Potency, µM (top dose mostly 46.2 µM), inactives show at the highest dose activity change, negative = growth inhibition, actives largely listed as inhibitors; actives 12% (n = 420,000); chicken DT40 Tdp1-/-;hTDP1 cells + 20 nM CPT, ATP luminescence, 48 h; further: nearly all actives have a fitted effect of over 55% in size
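Chicken DT40 Tdp1-/- cells complemented with human TDP1, 400 cells/well, exposed to compounds plus 20 nM camptothecin for at least 48 h at 37 C; viability read as ATP content by CellTiter-Glo luminescence.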
Numbers without * were called inactive; i = inactive; ? = inconclusive; nt = no result given; [ ] = remark or other dose. The call rests on the fitted dose curve; in most records, active means well fitted curve in the direction sought with a large enough effect; inconclusive means small, poorly fitted or top-dose-only effect, or another doubt; inactive means no such curve, though single readings can be large; an effect the other way counts as inactive or inconclusive. Unless noted, on the % scale 0 is the no-effect control and ±100 the full control effect; potency means the concentration at half of the fitted maximal effect.

SMILES	TDP1 cell noCPT	KB-V1 MDR tox	HT1080 IDH1KD tx	HT1080NT lethal	KB-3-1 tox	TDP1 cell CPT
COc1cccc(CNC(=O)c2nn(-c3ccc(C)cc3)c(=O)c3c2c2ccccc2n3C)c1	?	i	nt	nt	i	?
COc1cccc(N2CCN(c3ncnc4c3c(-c3ccccc3)cn4-c3ccc(C)cc3)CC2)c1	-0.5%	nt	nt	nt	nt	2.7%
CN(C)S(=O)(=O)n1cc(/C=C(\NC(=O)c2ccccc2)C(=O)N2CCCCC2)c2ccccc21	18.4µM*	i	-0.2%	1.9%	i	23.1µM*
CCCC(=O)N1CCCC1(C)C(=O)Nc1ccc(C)c(C)c1 (stereo not given)	-16.3%	i	23.3%	?	i	4.5%
CN(c1ccc(C(=O)Nc2cccc(O)c2)cc1)S(=O)(=O)c1ccccc1	?	nt	0.1%	-9.6%	nt	?
O=C1CC(c2ccccc2)CN1C(=O)c1cncc(Br)c1 (stereo not given)	-1.9%	i	14.1%	7.2%	i	0.4%
CN1CCCc2cc(/C=C/c3ccnc4ccccc34)ccc21	14.1µM*	?	nt	nt	?	11.2µM*
O=C(c1cccs1)N1CCN(c2nc3ccc([N+](=O)[O-])cc3s2)CC1	-20.3%	i	-3.7%	-0.7%	i	-8.9%
Cc1ccc(S(=O)(=O)NCC(c2ccco2)N2CCc3ccccc3C2)cc1 (stereo not given)	?	i	-3.5%	-2.1%	i	23.1µM*
COc1ccc(OC)c(-c2cc(C(=O)N/N=C/c3cc(OC)c(OC)cc3OC)c3ccccc3n2)c1	9.2µM*	i	0.8%	0.0%	i	16.4µM*
COc1cc2ccccc2ccc1=NO	11.6µM*	16.4µM*	-15.5%	-9.8%	?	16.4µM*
CC(=O)C1C(=O)c2c(cccc2[N+](=O)[O-])C1=Nc1ccc(S(N)(=O)=O)cc1 (stereo not given)	?	i	-0.4%	-2.0%	i	18.4µM*
COc1ccc(NC(=O)NC2(C(=O)N3CCCC(C)C3)CCCCC2)cc1 (stereo not given)	?	?	20.7%	9.2%	i	?
C[C@@H]1CN([C@@H](C)CO)C(=O)c2c(c3ccccc3n2C)-c2ccccc2CO[C@H]1CN(C)S(=O)(=O)c1ccc(C(F)(F)F)cc1	-15.7%	i	-0.7%	-3.8%	i	-26.2%
CCN(CC)Cc1c(O)ccc2c(=O)c(-c3ccccc3)coc12	?	i	-1.4%	0.7%	i	9.2µM*
CCn1c(CSc2nc(C)cc(C)n2)nnc1SCC(=O)N1CCCc2ccccc21	-23.7%	20.6µM*	-3.4%	7.0%	i	-15.7%
COc1cc(-c2cc(C(=O)NCc3ccco3)c3ccccc3n2)cc(OC)c1OC	2.59µM*	?	-9.4%	-13.0%	i	?
CCC(=O)Oc1ccc2c(=O)c(-c3ccc4ccccc4n3)c(CC)oc2c1C	?	13µM*	?	20.9%	i	?
CC(=O)c1cn(CC(=O)NCc2ccc3c(c2)OCO3)c2ccccc12	13µM*	?	-25.4%	?	i	13µM*
COc1ccc(CN2CCCC(n3cc(C(=O)N4CCCCC4)nn3)C2)c(OC)c1C (stereo not given)	-18.4%	nt	nt	nt	nt	11.2%[9.04 µM]
CCn1c(SCC(=O)Nc2cc(OC)ccc2OC)nnc1C1CCCCC1	-24.7%	?	-4.9%[9.24 µM]	-11.1%	i	29.1µM*
Cc1cnc2ccc(F)cc2c1	?	i	16.3%	11.6%	?	-14.1%
CC1(C(=O)Nc2cccc(C(F)(F)F)c2)Cc2c(-c3cccc(C(N)=O)c3)ccnc2O1 (stereo not given)	6.51µM*	i	?	?	i	-99.6%
CC1CCN(C(=O)c2ccc(NS(=O)(=O)c3ccc4[nH]c(=O)[nH]c4c3)cc2)CC1	-10.9%	i	14.0%	15.5%	i	-16.0%
C[C@@H]1CN([C@H](C)CO)C(=O)c2c(c3ccccc3n2C)-c2ccccc2CO[C@H]1CN(C)Cc1ccc(C(F)(F)F)cc1	20.6µM*	i	18.4µM*	?	?	?
SMILES	TDP1 cell noCPT	KB-V1 MDR tox	HT1080 IDH1KD tx	HT1080NT lethal	KB-3-1 tox	TDP1 cell CPT
CC(NC(=O)NC1CCCCC1)C(c1cccs1)N1CCN(Cc2ccccc2)CC1 (stereo not given)	?	i	1.6%	5.3%	i	?
C(=C1c2ccccc2-c2ccccc21)c1ccncc1	23.1µM*	?	-26.2%	-5.0%	?	?
COc1ccc(-c2cc(C(=O)Nc3ccc(NC(C)=O)cc3)[nH]n2)c(C)c1	-19.3%	i	4.9%	?	i	?
Oc1c(C(c2ccccn2)N2CCCCC2)cc(Cl)c2cccnc12 (stereo not given)	10.3µM*	?	16.4µM*	14.6µM*	?	18.4µM*
O=S(=O)(Nc1ccc(S(=O)(=O)Nc2ccccc2)cc1)c1ccccc1	-20.8%	i	3.7%	12.6%	i	?
C=CCNC(=S)NNC(=O)C(CCCC)CC(C)(C)O (stereo not given)	7.31µM*	i	11.9%	9.2%	i	8.2µM*
COc1ccc(/C=C/C(=O)c2c(C)cc(C)[nH]c2=O)c2ccccc12	?	i	11.6µM*	?	?	?
OCCN1CCN(c2nc(-c3ccccc3)c3cc(Cl)ccc3n2)CC1	23.1µM*	i	?	?	?	?
CCOC(=O)C(=O)Nc1ccc(S(=O)(=O)Nc2nccs2)cc1	5.1%	?	8.6%	-0.2%	i	-1.6%
O=C(Nc1cccc(S(=O)(=O)N2CCCCC2)c1)c1ccc(Cl)nc1	14.6µM*	i	-2.1%	-9.9%	?	20.6µM*
CCOC(=O)C1CCCN(C(=O)CN2C(=O)C(CC)Oc3ccc(C)cc32)C1 (stereo not given)	-16.1%	i	13.9%[9.24 µM]	3.1%	i	?
CC1(c2ccccc2)CC(C)(C)N2C(=O)/C(=C3\SC(=S)NC3=O)c3cccc1c32 (stereo not given)	14.6µM*	?	8.1%	7.5%	i	23.1µM*
CCOC(=O)C(=NCC1CCCO1)NNc1ccccc1Cl (stereo not given)	-9.8%	i	-3.3%	10.1%	i	6.5%
Fc1ccc(NCc2ccccc2-c2nnc(-c3ccccc3Cl)o2)cc1	?	i	nt	nt	i	0.7%
COc1cc2cc(C(=O)NCCc3c[nH]c4ccccc34)c(N)nc2cc1OC	16.4µM*	i	?	?	i	?
